Only some compounds are listed: those with a hit (about 11% of all), similar ones and a draw of the others.
Luciferase inh – blocks purified firefly luciferase enzyme activity. purified P. pyralis luciferase, luminescence, biochemical. Potency, µM (highest dose often 115 µM), most hits filed as inhibitors. P08659. 2.5% of 76,000 active. AID 1347043; further: nearly all actives have a fitted effect of over 65% in size
Target sequence (P08659 whole entry, looked up): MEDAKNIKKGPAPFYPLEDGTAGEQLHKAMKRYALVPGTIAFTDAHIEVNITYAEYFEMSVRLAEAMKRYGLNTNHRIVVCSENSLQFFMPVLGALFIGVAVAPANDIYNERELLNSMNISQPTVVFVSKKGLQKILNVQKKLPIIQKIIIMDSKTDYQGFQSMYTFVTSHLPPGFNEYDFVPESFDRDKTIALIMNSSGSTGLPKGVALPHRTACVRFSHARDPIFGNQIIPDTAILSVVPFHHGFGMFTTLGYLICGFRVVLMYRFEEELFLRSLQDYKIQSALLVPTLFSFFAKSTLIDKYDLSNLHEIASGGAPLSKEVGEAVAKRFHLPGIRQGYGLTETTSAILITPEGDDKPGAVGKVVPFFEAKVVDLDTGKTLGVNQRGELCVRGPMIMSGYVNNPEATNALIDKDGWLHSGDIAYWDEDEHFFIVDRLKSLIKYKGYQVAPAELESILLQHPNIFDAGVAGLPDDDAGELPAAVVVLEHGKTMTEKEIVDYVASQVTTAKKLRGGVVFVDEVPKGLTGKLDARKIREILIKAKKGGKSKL
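Luminescence read by CCD imager after adding enzyme (10nM final) to wells holding compound, titrated in qHTS. Substrates 10uM each D-luciferin and ATP; buffer 50mM Tris acetate pH 7.5, 10mM Mg acetate, Tween-20, BSA.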
NPR1 antag – human Npr1 receptor antagonism. P16066. HEK293 hNpr1 GloSensor cGMP, ANP-stimulated luminescence. Potency, µM (titrated, usually from 46.3 µM), without a hit: top-dose activity change, negative = inhibition, most hits filed as inhibitors. 1.6% of 76,000 active. AID 1347048; calls by dose curve; further: nearly all actives have a fitted effect of over 60% in size
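HEK293 cells stably expressing human Npr1 and cGMP GloSensor pGS-40F, loaded 2 h with 2% GloSensor reagent, given compound 30 min at room temperature. Luminescence read before and 20 min after 0.1 nM hNppA.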
HEK293 tox – HEK 293 cell cytotoxicity. Potency, µM (top dose mostly 115 µM), for the others: at the highest dose activity change, negative = cytotoxicity, most hits filed as inhibitors. 6.6% of 94,000 active. HEK 293 viability, ATP luminescence (CellTiter-Glo), 48-72 h; further: nearly all actives have a fitted effect of over 60% in size
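HEK 293 cells seeded at 250 cells/well were exposed to compound for 48 or 72 hr at 37 degree Celsius. Viability taken as ATP content by CellTiter-Glo luminescence.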
NIH3T3 tox – NIH 3T3 cell cytotoxicity | NIH 3T3 viability, CellTiter-Glo ATP luminescence, 48-72 h | 4.3% of 94,000 active | Potency, µM (doses to about 96.7 µM), for the others: at the highest dose activity change, negative = cytotoxicity, most hits filed as inhibitors; further: nearly all actives have a fitted effect of over 55% in size
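Cytotoxicity is measured as loss of cellular ATP: NIH 3T3 cells (400/well) are exposed to compound for 48 or 72 hr at 37 °C, then CellTiter-Glo luminescence is imaged after 10 min at room temperature.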
* marks the source's active call; other numbers are inactive results; i = inactive; ? = inconclusive; / = not tested or not shown; [ ] = another dose, or the depositor's remark. Unless noted, the call rests on the fitted dose curve; in most records, active means well fitted curve in the direction sought with a large enough effect; inconclusive means small, poorly fitted or top-dose-only effect, or another doubt; inactive means no such curve, though single readings can be large; an effect the other way counts as inactive or inconclusive. On the % scale 0 is the no-effect control and ±100 the full control effect; potency means the concentration at half of the fitted maximal effect.

SMILES	Luciferase inh	NPR1 antag	HEK293 tox	NIH3T3 tox
O=C(NCC(F)(F)F)c1nc2sccn2c1-c1ccncc1	/	/	4%[172 µM]	-15%[138 µM]
CC(=O)NC[C@H]1Cn2cc(-c3ccccc3)nc2CO1	?	5%[70.6 µM]	i	i
Cc1cccc(-c2nc(Cn3c(-c4ccc(F)cc4)nc(C)c(CCO)c3=O)c(C)o2)c1	i	4%	i	3%
O=C1CCN(S(=O)(=O)c2ccccc2)CCCN(C(=O)C2CCCCC2)CCN1	i	-8%	-24%	-13%
O=C(CCc1ccccc1)N1CCOCC12CCN(Cc1ccccc1)CC2	i	-11%[70.6 µM]	?	35µM*
CC1(C(=O)NCc2ccccc2)CN(Cc2ccccc2)Cc2ccc(N3CCOCC3)nc21 (stereo unspecified)	i	-19%	50µM*	?
Fc1cccc(Nc2ncc(-c3cccnc3)c3c2OCC3)c1	i	-10%[70.6 µM]	?	-34%[138 µM]
Cc1ccc(NC(=O)N2CCc3c(C(=O)NC(C)C)cccc32)cc1	0.32µM*	0.56µM*	?	?
COCc1nc(-c2ccc(OC3CN(C(=O)c4ccc(OC)cc4)C3)cc2)no1	i	1.4µM*	?	?
O=C(NCc1cccc(Cl)c1)c1ccc2nnc(-c3ccc(OC(F)(F)F)cc3)n2c1	/	/	?	-29%
O=C1NC(=NC2CCCCC2)C2(CCN(CC3CC3)CC2)N1c1cc(F)cc(F)c1	/	/	-11%	?
COc1ccc(-c2nc3cnccn3c2NCCC(=O)O)cc1	35µM*	0%	4%	-2%
COc1cccc(NC(=O)[C@@H]2C[C@@H](c3ccc(F)cc3)N(Cc3ccccc3)C2)c1	i	?	?	32µM*
O=C(Nc1ccccc1F)N1CC(Oc2ccccc2-c2nc(-c3cnccn3)no2)C1	/	/	-9%	?
Clc1ccccc1C1(c2ccnc(NCc3ccccc3)n2)CCNCC1	i	?	?	25µM*
O=c1c2nc(-c3ccccc3)ccc2ncn1Cc1ccccn1	i	1%[70.6 µM]	-10%[172 µM]	79µM*
Cc1ccc(C2Cn3nnc(C(=O)N4CCC(C(=O)NCC(C)C)CC4)c3CO2)cc1 (stereo unspecified)	22µM*	1%	0%	-14%
Cc1nc2c(c(-c3ccc(O)cc3)n1)CN(Cc1ccc(OC(F)(F)F)cc1)CCC2	i	?	35µM*	?
Cn1cccc1CN1CCn2c(nnc2-c2ccccc2)C1	i	0%[70.6 µM]	-30%[172 µM]	?
Cc1noc(C)c1-c1cc2c(cc(C)n2C)c(-c2ccc(CO)cc2)n1	i	1%[70.6 µM]	?	32µM*
O=C(Nc1ccc(F)c(F)c1)c1cc2n(n1)CC(c1ccc(Cl)cc1)OC2 (stereo unspecified)	i	?	?	?
CNC(=O)CCn1ncc2cc(OCc3ccccc3-c3cccc(OC)c3)ccc21	45µM*	-12%[70.6 µM]	79µM*	?
Cc1nnn2c(C(=O)NCc3ccc(Cl)cc3)cccc12	i	0%[70.6 µM]	79µM*	35µM*
O=C(NCc1ccc2c(c1)OCO2)c1ccc2nnc(-c3ccc(C(F)(F)F)cc3)n2c1	/	/	?	-30%
Cc1ccc(CN2CC[C@H](c3nc4ccc(C(F)(F)F)cc4[nH]3)C2)cc1	i	?	40µM*	28µM*
SMILES	Luciferase inh	NPR1 antag	HEK293 tox	NIH3T3 tox
O=C(NCc1ccc(F)cc1)c1nc2sccn2c1-c1cccc(C(F)(F)F)c1	/	/	63µM*	?
COC(=O)c1sc(NC(=O)CC[C@H]2NC(=O)c3ccccc3NC2=O)nc1C	i	3%	-17%	?
Cc1cccc(NC(=O)N2CCC(CCNC(=O)c3cccs3)CC2)c1	i	4%	3%	-1%
CC1=C[C@@H](CNC(=O)NCc2ccccc2)[C@H](C(C)C)C[C@H]1CC(=O)N1CCN(C)CC1	i	1%	-10%	-1%
Cn1cc(-c2cnc3[nH]cc(CC(=O)Nc4cccc(OC(F)(F)F)c4)c3c2)cn1	i	?	?	?
Cc1ccc(C2Cn3nnc(C(=O)N4CCC(C(=O)NCC(C)c5ccccc5)CC4)c3CO2)cc1 (stereo unspecified)	32µM*	-1%	-1%	i
